Screen size: about 5,500 compounds; about 2,000 (36%) were called active. Not shown: some 18% with an inconclusive outcome. No stated cut-off is given here; in the data, active means normalized growth mostly below about 0.91 (no sharp cut-off); inconclusive means no clear call, values can overlap the other calls; inactive means mostly above about 0.92. Some of the results follow.
Test: chemical genetic growth profiling, strain panel (AID 1159580);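 further: tested at 20 µM; growth read once vehicle control cultures reached saturation at 30 °C; 1 = growth at the plate median or of vehicle wells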
Settings: S. cerevisiae deletion strains, growth OD

Measured: normalized growth

C[C@H]1[C@H](C)CC[C@]2(C(=O)O)CC[C@]3(C)C(=CCC4[C@@]5(C)C[C@@H](O)[C@H](O)[C@@](C)(CO)C5CC[C@]43C)[C@H]12 (stereo not given in full)
active: locus YLR113W, strain HOG1, stronger effect = lower value 0.721
inactive: locus YAL021C, strain ccr4, stronger effect = lower value 0.993 | locus YAL026C, strain drs2, stronger effect = lower value 1.04 | locus YAL030W, strain snc1, stronger effect = lower value 1.02 | locus YBL061C, strain skt5, stronger effect = lower value 1.01 | locus YBR009C, strain hhf1, stronger effect = lower value 1.01 | locus YBR023C, strain chs3, stronger effect = lower value 0.995 | locus YBR171W, strain sec66, stronger effect = lower value 1.04 | locus YBR231C, strain swc5, stronger effect = lower value 1.03 | locus YBR279W, strain paf1, stronger effect = lower value 1.01 | locus YCL011C, strain gbp2, stronger effect = lower value 1.02 | locus YCL016C, strain dcc1, stronger effect = lower value 1.01 | locus YCL061C, strain MRC1, stronger effect = lower value 1.02 | locus YCL069W, strain vba3, stronger effect = lower value 1.03 | locus YCR088W, strain abp1, stronger effect = lower value 1.03 | locus YDL005C, strain med2, stronger effect = lower value 1.03 | locus YDL040C, strain nat1, stronger effect = lower value 1.02 | locus YDR001C, strain nth1, stronger effect = lower value 1.03 | locus YDR069C, strain doa4, stronger effect = lower value 1.02 | locus YDR137W, strain rgp1, stronger effect = lower value 0.982 | locus YDR159W, strain sac3, stronger effect = lower value 0.983 | locus YDR195W, strain ref2 0.945 | locus YDR297W, strain sur2, stronger effect = lower value 1.02 | locus YDR334W, strain swr1, stronger effect = lower value 1.04 | locus YDR335W, strain msn5, stronger effect = lower value 1.02 | locus YDR392W, strain spt3, stronger effect = lower value 0.931 | locus YEL003W, strain gim4, stronger effect = lower value 1.02 | locus YEL037C, strain rad23, stronger effect = lower value 1.03 | locus YEL061C, strain CIN8 (second series), stronger effect = lower value 1.03 | locus YER015W, strain faa2, stronger effect = lower value 1.02 | locus YER016W, strain bim1, stronger effect = lower value 1.02 | locus YER111C, strain swi4, stronger effect = lower value 1.03 | locus YER155C, strain BEM2 (second series), stronger effect = lower value 1 | locus YFR010W, strain ubp6, stronger effect = lower value 1.04 | locus YGL167C, strain pmr1, stronger effect = lower value 1.03 | locus YGL173C, strain kem1, stronger effect = lower value 1.03 | locus YGL227W, strain vid30, stronger effect = lower value 1.04 | locus YGL240W, strain doc1, stronger effect = lower value 0.988 | locus YGL253W, strain hxk2, stronger effect = lower value 1.03 | locus YHR013C, strain ard1, stronger effect = lower value 1.03 | locus YHR027C, strain rpn1, stronger effect = lower value 1.02 | locus YHR030C, strain SLT2, stronger effect = lower value 0.949 | locus YHR079C, strain IRE1, stronger effect = lower value 0.937 | locus YHR142W, strain chs7, stronger effect = lower value 0.996 | locus YJL092W, strain hpr5, stronger effect = lower value 1.04 | locus YJL095W, strain BCK1 (second series), stronger effect = lower value 1.02 | locus YJL095W, strain BCK1, stronger effect = lower value 0.911 | locus YJL115W, strain asf1, stronger effect = lower value 1.02 | locus YJL129C, strain trk1, stronger effect = lower value 1 | locus YJL154C, strain vps35, stronger effect = lower value 1.03 | locus YJL164C, strain tpk1, stronger effect = lower value 0.993 | locus YJL166W, strain qcr8, stronger effect = lower value 0.996 | locus YJL187C, strain SWE1, stronger effect = lower value 1.02 | locus YJR066W, strain TOR1, stronger effect = lower value 0.939 | locus YKL160W, strain elf1, stronger effect = lower value 0.975 | locus YKR026C, strain gcn3, stronger effect = lower value 1.03 | locus YKR091W, strain srl3, stronger effect = lower value 1.02 | locus YLL001W, strain dnm1, stronger effect = lower value 1 | locus YLL026W, stronger effect = lower value 1.01 | locus YLL041C, strain sdh2, stronger effect = lower value 1.02 | locus YLR027C, strain aat2, stronger effect = lower value 1.01 | locus YLR221C, strain rsa3, stronger effect = lower value 0.982 | locus YLR258W, strain gsy2, stronger effect = lower value 1.01 | locus YLR262C, strain YPT6 (second series), stronger effect = lower value 0.975 | locus YLR320W, strain mms22, stronger effect = lower value 1.02 | locus YLR342W, strain FKS1, stronger effect = lower value 1.04 | locus YLR357W, strain rsc2, stronger effect = lower value 1.05 | locus YLR370C, strain arc18, stronger effect = lower value 1.03 | locus YLR384C, strain iki3, stronger effect = lower value 1.03 | locus YML120C, strain ndi1, stronger effect = lower value 0.978 | locus YMR058W, strain fet3, stronger effect = lower value 1.03 | locus YMR125W, strain sto1, stronger effect = lower value 1.05 | locus YMR129W, stronger effect = lower value 1.04 | locus YMR205C, strain PFK2, stronger effect = lower value 1.01 | locus YMR231W, strain pep5, stronger effect = lower value 1.03 | locus YNL071W, strain lat1, stronger effect = lower value 1.02 | locus YNL183C, strain NPR1, stronger effect = lower value 0.894 | locus YNL209W, strain ssb2, stronger effect = lower value 1.03 | locus YNL248C, strain rpa49, stronger effect = lower value 1.03 | locus YNL322C, strain KRE1 (second series), stronger effect = lower value 1.03 | locus YNR049C, strain mso1, stronger effect = lower value 1.03 | locus YOR001W, strain rrp6, stronger effect = lower value 0.973 | locus YOR070C, strain gyp1, stronger effect = lower value 1.01 | locus YOR080W, strain dia2, stronger effect = lower value 1.03 | locus YOR083W, strain WHI5, stronger effect = lower value 0.984 | locus YOR106W, strain vam3, stronger effect = lower value 0.981 | locus YOR231W, strain MKK1, stronger effect = lower value 0.973 | locus YOR265W, strain rbl2, stronger effect = lower value 1.02 | locus YOR270C, strain vph1, stronger effect = lower value 1.03 | locus YOR290C, strain snf2, stronger effect = lower value 0.968 | locus YPL051W, strain arl3, stronger effect = lower value 0.974 | locus YPL078C, strain atp4, stronger effect = lower value 1 | locus YPL106C, strain sse1, stronger effect = lower value 1.01 | locus YPL240C, strain hsp82, stronger effect = lower value 1.03 | locus YPL256C, strain CLN2, stronger effect = lower value 0.963
